This is a sample that favours compounds with a hit; in the whole collection about 3.2% have one here.
PMP22 txn: modulators of PMP22 gene transcription in S16 Schwann cells; S16 Pmp22-F2sN Schwann cells, FLuc/NLuc coincidence luminescence, 24 h; Potency, µM (top dose mostly 57.5 µM), hits mostly inhibitors; 2% of 43,000 active; active = clear falling dose curves in both reporters; inconclusive = both reporters move, but less clearly or upward; inactive = either reporter flat; the % is the NLuc reporter signal
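Rat S16 Pmp22-F2sN cells, 500-1,000/well in phenol red-free DMEM + 10% FBS, compound-treated 24 h (37C, 5% CO2). Luminescence: FLuc read, Stop&Glo added, NLuc read.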
pS6 MEF inh: mTORC1 pathway inhibition measured by phospho-rpS6; Tsc2-/- p53-/- MEF, phospho-rpS6 immunofluorescence/PI, 24 h; Potency, µM (titrated, usually from 38.3 µM), actives largely listed as inhibitors; 0.78% of 44,000 active; AID 493208; also: nearly all actives have a fitted effect of over 50% in size
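Cell-based qHTS: Tsc2-/- p53-/- MEF, 24 h cpd, 37 °C; fix/perm, anti-phospho-S6 Alexa-488 + PI; Acumen 488 nm scan; pS6/PI ratio, % positive cells; rapamycin 7.5 nM = inhibition ref; PI count = viability.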
S16 F2sN tox: cytotoxicity in S16 Pmp22-F2sN Schwann cells; 0.48% of 43,000 active; Potency, µM (highest dose often 57.5 µM), usual class: cytotoxic; S16 Pmp22-F2sN Schwann cells (luciferase reporters placed in the Pmp22 gene) viability, CellTiter-Glo, 24 h; also: nearly all actives have a fitted effect of over 65% in size
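CellTiter-Glo counter-screen, qHTS, 1536-well. Cells: S16(c9) Pmp22-F2sN, 500-1,000/well in DMEM + 10% FBS. Cpd 23 nL pin transfer, 24 h, 37C/5% CO2. Read: luminescence, CCD imager.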
p53null 39C kill: selectivity test: cytotoxicity in p53 null cells, nonpermissive temperature. AID 904. 0.97% of 55,000 active. Potency, µM (doses to about 46.1 µM), hits mostly cytotoxic. H1299 p53-null (neo) cells, 39C, ATPlite viability, 24 h; also: nearly all actives have a fitted effect of over 50% in size
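Following overnight plating at 37C (600 cells/well), H1299-neo or H1299-p53A138V cells are dosed up to 46 uM. Incubation lasts 24 hr at 39C before ATP detection.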
p53null 32C kill: p53 null cell cytotoxicity, permissive temperature; Potency, µM (top dose mostly 46.1 µM), most hits filed as cytotoxic; AID 903; H1299-neo p53 null cells, ATP luminescence, 24 h, 32C; 0.62% of 55,000 active; also: nearly all actives have a fitted effect of over 55% in size
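Overnight 37C seeding (600 cells/well) of H1299-neo preceded a 24 hr, 32C exposure to compounds up to 46 uM. ATP levels, read by luminescence after 20 min at RT, indicated surviving cells.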
Of the large screens only hits and unclear results are named; the others gave an inactive call. Unless noted, calls follow the shape of the dose curve; as a rule, active = well fitted curve in the direction sought with a large enough effect; inconclusive = small, poorly fitted or top-dose-only effect, or another doubt; inactive = no such curve, though single readings can be large; an effect the other way counts as inactive or inconclusive.

COc1cc(NC(=O)c2cccc3c2C(=O)N(C2CCCCC2)C3)cc(OC)c1OC	PMP22 txn inconclusive, pS6 MEF inh 14.7µM, S16 F2sN tox inconclusive
Cc1ccc(/C=C/c2nc3ccccc3n2S(=O)(=O)c2ccc(Br)cc2)cc1	PMP22 txn inconclusive, S16 F2sN tox inconclusive, p53null 32C kill 6.3µM
CCOC(=O)c1ccccc1NC(=O)c1sc2ncn(CC)c(=O)c2c1C	none
CC(NC(=O)C1CCN(C(=O)c2ccc(-n3ccc4ccccc43)s2)CC1)c1ccccc1 (stereo unspecified)	none
CCCCC(=O)OC1=C(C(=O)c2ccccc2)N(CC)S(=O)(=O)c2ccccc21	p53null 39C kill inconclusive
COc1ccccc1NC(=O)c1c(NCc2ccc(C)o2)sc2c1CCCCC2	PMP22 txn 14.1µM, pS6 MEF inh inconclusive, p53null 32C kill inconclusive
COc1cc(C(=O)n2nc(C)c(Sc3ccc(Cl)cc3)c2C)cc(OC)c1OC	pS6 MEF inh 10µM, p53null 39C kill inconclusive
CC(=O)c1ccc(NS(=O)(=O)c2cc(-c3cnc(C4CC4)o3)ccc2C)cc1	PMP22 txn inconclusive, S16 F2sN tox inconclusive
Cc1cc(C)cc(NC(=O)c2cccc3c2C(=O)N(C2CCCCC2)C3)c1	none
COc1ccc(-n2cc(-c3ccc4c(c3)OCO4)n(CC(=O)Nc3cc(Cl)ccc3C)c2=O)cc1	PMP22 txn inconclusive, S16 F2sN tox inconclusive, p53null 39C kill 10µM, p53null 32C kill 15.8µM
COc1cc(CN2CCc3nc(N4CCN(c5ccccn5)CC4)ncc3C2)cc(OC)c1OC	PMP22 txn 8.9µM, S16 F2sN tox 11µM
CCCCOC(=O)c1cccc(NC(=O)c2cc3ccccc3o2)c1	PMP22 txn inconclusive, p53null 39C kill 13µM, p53null 32C kill 10µM
O=C(c1cc2ccc3cccnc3c2[nH]1)N1CCN(c2ccc(Cl)cc2)CC1	none
CC(C)OC(=O)C(C(=O)C(F)(F)F)c1cc(NS(=O)(=O)c2ccc3c4c(cccc24)C(=O)N3)ccc1O (stereo unspecified)	none (no result: PMP22 txn, S16 F2sN tox)
CCc1cc(=O)oc2cc(C)c3c(-c4ccc(F)cc4)coc3c12	none (no result: PMP22 txn, S16 F2sN tox)
CC(C)N(Cc1ccccc1)S(=O)(=O)c1ccc(-c2cc(C(F)(F)F)on2)s1	none
Cc1ccccc1CN1C(=O)C(O)(CC(=O)c2cccc(Br)c2)c2ccccc21 (stereo unspecified)	PMP22 txn inconclusive, p53null 39C kill 31.6µM, p53null 32C kill inconclusive
Cc1ccccc1Nc1c(-c2ccc(N3CCOCC3)cc2)nc2ccccn12	pS6 MEF inh inconclusive, p53null 39C kill 0.316µM, p53null 32C kill 1.58µM
CC1CCCN(C(=O)CSc2c3c(nc4cc(Cl)ccc24)CCCC3)C1 (stereo unspecified)	PMP22 txn inconclusive, pS6 MEF inh inconclusive, p53null 39C kill 16µM
CCCN1C(C(=O)c2ccccc2)=C(OC(=O)c2ccc(OC)cc2)c2ccccc2S1(=O)=O	PMP22 txn inconclusive
CC1CCCN(C(=O)c2cc3ccc4cccnc4c3[nH]2)C1 (stereo unspecified)	p53null 39C kill 2µM, p53null 32C kill 1µM
O=C(NCCc1ccccc1Cl)c1ccc2c(c1)nc1n2CCCCC1	p53null 39C kill 2.51µM, p53null 32C kill 3.16µM
O=c1n(Cc2ccccc2)nc2n1-c1cc(Cl)ccc1OC2	none (no result: p53null 39C kill, p53null 32C kill)
CCOC(=O)c1cc(-c2ccc(F)cc2)n(CCC(=O)NCCc2ccc(C)cc2)c1C	PMP22 txn inconclusive
CCOC(=O)CSc1nc2ccc(NC(=O)c3ccc(C)cc3)cc2s1	p53null 39C kill inconclusive, p53null 32C kill 10µM
CCC(=O)Nc1nnc(SCc2cc(=O)c3cc(C)ccc3[nH]2)s1	PMP22 txn inconclusive
CCc1c(C)sc2c1CCN(Cc1ccccc1C#N)C2c1ccccc1 (stereo unspecified)	PMP22 txn inconclusive
CCCCN1C(C(=O)c2ccccc2)=C(OC(C)=O)c2ccccc2S1(=O)=O	PMP22 txn inconclusive, pS6 MEF inh inconclusive, S16 F2sN tox inconclusive, p53null 39C kill 5µM, p53null 32C kill inconclusive
COc1ccc(C2c3c(n(C)c4ccccc34)C(=O)N2CC(=O)Nc2cccc(F)c2)cc1 (stereo unspecified)	none
Cc1ccccc1Nc1c(-c2ccc(N3CCOCC3)cc2)nc2cccc(C)n12	p53null 39C kill inconclusive, p53null 32C kill inconclusive
COc1ccc(OC)c(C(=O)CC2(O)C(=O)N(Cc3ccccc3C)c3ccccc32)c1 (stereo unspecified)	pS6 MEF inh inconclusive, S16 F2sN tox inconclusive, p53null 39C kill inconclusive
COc1ccccc1-c1c(C)nn2c(N3CCN(c4ccc(Cl)cc4)CC3)cc(C)nc12	none
Cc1cccc(-c2nc3c(cnn3-c3ccccc3)c(=O)n2-c2ccc(Cl)cc2)c1	S16 F2sN tox inconclusive
COc1ccc(OC)c(NC(=O)c2c(NCc3ccc(C)o3)sc3c2CCCCC3)c1	PMP22 txn inconclusive, pS6 MEF inh inconclusive, S16 F2sN tox inconclusive
O=C(Nc1ccc2nc(SCC(=O)N3CCOCC3)sc2c1)c1cccc(Cl)c1	p53null 39C kill inconclusive, p53null 32C kill 31.6µM
CN(Cc1ccccc1)C(=O)CSc1c2c(nc3ccc(Cl)cc13)CCCC2	PMP22 txn inconclusive, pS6 MEF inh 13µM, S16 F2sN tox inconclusive, p53null 39C kill 13µM, p53null 32C kill inconclusive
Cc1ccc(C)c(Nc2nc3nonc3nc2Nc2cccc(C)c2C)c1	PMP22 txn inconclusive, S16 F2sN tox inconclusive, p53null 39C kill inconclusive
CCCCN(C)C(=O)CSc1c2c(nc3ccc(Cl)cc13)CCCC2	PMP22 txn inconclusive, pS6 MEF inh 18µM
O=C(c1cc2ccc3cccnc3c2[nH]1)N1CCCCC1	p53null 39C kill 0.79µM, p53null 32C kill 2µM
CCc1ccc(NC(=O)c2ccc3c(O)c(S(=O)(=O)c4ccccc4)c(=O)[nH]c3c2)cc1	p53null 39C kill inconclusive, p53null 32C kill 13µM
CCc1c(C)sc2c1CCN(Cc1ccccc1)C2c1ccccc1 (stereo unspecified)	PMP22 txn 5.7µM, S16 F2sN tox inconclusive
Cc1ccc(CN2C(=O)C(O)(CC(=O)c3ccc(C)cc3)c3ccccc32)cc1 (stereo unspecified)	PMP22 txn 7.61µM, pS6 MEF inh 9.27µM, S16 F2sN tox inconclusive
COc1ccc(-n2cnc3cc(C(=O)NC4CCCCCC4)ccc32)cc1	none
COc1cc(O)ccc1-c1nc2ccc(Br)cn2c1Nc1ccccc1C	PMP22 txn inconclusive, p53null 39C kill 20µM, p53null 32C kill inconclusive
O=C(CCCn1c(=O)c2ccccc2n(CC(=O)Nc2ccc(F)cc2F)c1=O)NCc1ccccc1Cl	PMP22 txn inconclusive
COc1cc(OC)c(N(C)C(=O)CSc2c3c(nc4ccc(Cl)cc24)CCCC3)cc1Cl	PMP22 txn inconclusive, p53null 39C kill 20µM
O=C(/C(C=Nc1ccc(Br)cc1)=C(/O)c1ccco1)C(F)(F)F	p53null 39C kill inconclusive, p53null 32C kill 5µM (no result: PMP22 txn, pS6 MEF inh, S16 F2sN tox)
COc1ccc(NC(=O)Cn2c(=O)n(CCCC(=O)NCc3ccccc3OC)c(=O)c3ccccc32)cc1Cl	PMP22 txn inconclusive, pS6 MEF inh inconclusive
CC(C)n1c(/C=C/c2ccccc2)nc2ccccc21	p53null 32C kill inconclusive (no result: PMP22 txn, pS6 MEF inh, S16 F2sN tox)

Screens deposited in PubChem BioAssay by National Center for Advancing Translational Sciences (NCATS).
